Compound activity: PubChem BioAssay, National Center for Advancing Translational Sciences (NCATS)
KB-3-1 tox: qHTS assay for MDR1-selective chemotherapeutics: Primary screen using the parental adenocarcinoma cell KB-3-1; KB-3-1 viability, CellTiter-Glo ATP luminescence, 72 h; Potency, µM (series often up to 46.1 µM), hits mostly cytotoxic; hit rate 1.4% among 400,000; AID 1347075, 2019; note: potency is the fitted concentration of half-maximal effect; % is set by controls: 0 for no effect and ±100 for the full control effect; nearly all actives have a fitted effect of over 60% in size
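KB-3-1 cells, DMEM (no phenol red) + 10% FBS; compound by pin transfer, 72 h, 37 °C. Readout: CellTiter-Glo luminescence after 10 min. Data normalized, curve-fitted.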
KB-V1 MDR tox: qHTS assay for MDR1-selective chemotherapeutics: Primary screen using the drug-selected MDR subline cells KB-V1; KB-V1 MDR cells viability, CellTiter-Glo, 72 h; Potency, µM (doses to about 46.1 µM), most hits filed as cytotoxic; hit rate 3.4% among 400,000; note: potency is the fitted concentration of half-maximal effect; % is set by controls: 0 for no effect and ±100 for the full control effect; nearly all actives have a fitted effect of over 60% in size
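KB-V1 MDR subline cells in DMEM (phenol-red free, 10% FBS) exposed to compounds in qHTS concentration series for 72 h at 37 degrees C. Viability read by CellTiter-Glo luminescence; concentration-effect curves fitted after normalization and correction.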
SW480 rereplic: A quantitative high throughput screen for small molecules that induce DNA re-replication in SW480 colon adenocarcinoma cells | SW480 DNA re-replication, Hoechst DNA content imaging, 48 h | Potency, µM (doses to about 46.1 µM), without a hit: top-dose re-replication activation, hits mostly activators | hit rate 1.8% among 340,000; note: potency is the fitted concentration of half-maximal effect; % of control where 0% means no effect; nearly all actives have a fitted effect of over 55% in size
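Treated cells incubate 48 hr (37 C, 5% CO2), are stained 40 min with Hoechst, and nuclear fluorescence is enumerated; a rise in nuclei with high DNA signal marks re-replication.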
IL1B secr inh: qHTS for Inhibitors of Inflammasome Signaling: IL-1-beta AlphaLISA Primary Screen; THP-1 LPS/ATP IL-1B secretion, AlphaLISA, 16 h; hits give low values; activity change, % at 57.5 µM; hit rate 4.7% among 360,000; AID 743279, 2014; in the data active = activity change below about -50%; inconclusive = mostly about -30% to -49%; note: % is set by controls: 0 for no effect and ±100 for the full control effect
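THP-1 cells pretreated 1 hr with compounds (up to 57.5 uM final), then stimulated with LPS (250 ng/mL final) plus ATP (1.25 mM final); secreted IL-1B measured by AlphaLISA after 16 hr, decreased signal indicating inhibition.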
MCF10A rerep: A quantitative high throughput screen for small molecules that induce DNA re-replication in MCF 10a normal breast cells. MCF 10A DNA re-replication, Hoechst nuclear intensity, 48 h. Potency, µM (top dose mostly 46.1 µM), for inactives: at the highest dose activity, positive = re-replication, actives largely listed as activators. hit rate 2.9% among 350,000. AID 624296, 2012; note: potency is the fitted concentration of half-maximal effect; % of control where 0% means no effect; nearly all actives have a fitted effect of over 50% in size
Numbers without * were called inactive; i = inactive; ? = inconclusive; nt = no result shown. Rows were chosen to be rich in hits. Some 9.9% of all compounds tested hit in one or more screens of this group. Unless noted, calls come from the whole dose curve; as a rule, active = well fitted curve in the direction sought with a large enough effect; inconclusive = small, poorly fitted or top-dose-only effect, or another doubt; inactive = no such curve, though single readings can be large; an effect the other way counts as inactive or inconclusive.

SMILES	KB-3-1 tox	KB-V1 MDR tox	SW480 rereplic	IL1B secr inh	MCF10A rerep
CCCCCCOc1ccc(N2C(=O)CC(SC(=NCC)NCC)C2=O)cc1 (stereo not drawn)	i	i	-69%	0	?
CO/N=C\CC(=O)Nc1ccc(F)cc1	i	i	1%	42	-2%
CC(OC(=O)c1ccccc1NCCO)C(=O)NC1CCCCC1C (stereo not drawn)	i	9.2µM*	4%	0	6%
CC(C)C[C@H](N)c1nnc(S(=O)(=O)Cc2ccc(F)cc2)o1	?	?	?	-117*	?
Cc1c(NC(=O)C(C)OC(=O)c2cc(Cl)ccc2O)c(=O)n(-c2ccccc2)n1C (stereo not drawn)	i	i	-3%	11	6%
O=C(/C=C/c1cccc([N+](=O)[O-])c1)N1CCN(Cc2ccc3c(c2)OCO3)CC1	i	i	-11%	-3	10%
Cc1c(NCc2cc(Cl)cc(Cl)c2O)c(=O)n(-c2ccccc2)n1C	i	21µM*	12%	-3	?
CC(C)(C)c1ccc(C(=O)C[n+]2ccccc2Cl)cc1	i	i	nt	nt	nt
CCOC(=O)c1ccc2c(c1)n(CC)c(/C=C/N(C)c1ccccc1)[n+]2CC	i	i	-6%	-89*	11%
COc1ccccc1OC(=O)CCN1c2ccccc2Sc2ccccc21	i	i	-2%	3	3%
O=C(NC1CCCCCC1)c1c(O)nc2sccn2c1=O	?	15µM*	6%	20	-3%
Nc1ccc(S(=O)(=O)NN=CC=Cc2ccccc2[N+](=O)[O-])cc1	i	i	3%	-8	2%
O=C(NCC1CCCO1)c1cc2ccccc2nc1Cl (stereo not drawn)	i	i	-45%	4	0.73µM*
O=C(Nc1nc(-c2ccc(Cl)s2)cs1)c1cccs1	i	?	0%	-84*	11%
CCCn1c(CN2CCN(C(=O)OCC)CC2)nc2cc(NC(=O)CC)ccc21	9.2µM*	?	6.5µM*	45	16µM*
CCSc1ccc(-c2nn(-c3ccccc3)cc2/C=C(/C#N)C(=O)NC)cc1	i	i	?	27	?
OCCC1CN(Cc2nc(-c3ccccc3)cs2)CCN1Cc1ccc(F)cc1 (stereo not drawn)	?	9.2µM*	10%	-76*	?
COc1ccc(C(=O)Nc2cccc(-c3ccc4nncn4n3)c2)cc1	i	i	1%	21	-8%
CN1CCN(Cc2cccc(Oc3ccccc3)c2)CC1	i	i	3%	-53*	16%
CCC(OC(=O)c1cc2sccc2n1C)C(=O)NCC1CCCO1 (stereo not drawn)	i	23µM*	-4%	19	6%
Cn1c(SCC(=O)N2CCN(c3ccccc3)CC2)nnc1-c1ccncc1	i	i	-3%	18	1%
CN(C)c1ccc(C=c2c3ccccc3n3c2c2ccccc2[n+]3C)cc1	5.2µM*	?	13µM*	-66*	?
Cc1cc([N+](=O)[O-])cc(/C=N\NC(=O)C2COc3ccccc3O2)c1O (stereo not drawn)	?	i	?	86	15%
S=c1ncc2[nH]c(=S)[nH]c2[nH]1	i	i	-2%	-3	?
CCCCNC(=O)O/N=C(\N)CS(=O)(=O)C(C)(C)C	i	i	12%	-13	-5%
Nc1[nH]n(-c2ccccc2)c(=O)c1N=Nc1ccc2c(c1)OCCO2	i	i	-12%	-73*	1%
CC1CCN(C2=C(NS(=O)(=O)c3ccc(Cl)cc3)C(=O)c3ccccc3C2=O)CC1	i	i	-1%	-3	4%
O=C(c1ccc(CNS(=O)(=O)c2cccc(C(F)(F)F)c2)cc1)N1CCOCC1	i	13µM*	-3%	-6	-7%
CCC1=Nc2cc(C(=O)NCCN3CCCC3)ccc2Sc2ccccc21	i	i	0%	-1	?
O=C(NCCN1CCCC1)c1cccc(Cl)c1	i	i	-6%	42	-4%
